PubChem BioAssay (NCI)
The panel holds about 83,000 compounds, 20% with a hit somewhere; the sample as a whole holds those more often.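 Compound tested at a single concentration for 48 hours in 96-well plates; a percent growth value below 10 was scored as active.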 Activity calls are given as the source filed them.

Tests used:
Assay in all cases: NCI-60 one-dose screen, 48 h (100 = growth as untreated, 0 = no growth, -100 = all killed)
Conditions in all cases: 10 µM unless noted
HCT-15 colon = test system: HCT-15 colon
HT29 colon = test system: HT29 colon
SNB-75 CNS = test system: SNB-75 CNS
SNB-19 CNS = test system: SNB-19 CNS
U251 CNS = test system: U251 CNS
PC-3 prostate = test system: PC-3 prostate
SK-MEL-5 melanoma = test system: SK-MEL-5 melanoma
UACC-62 melanoma = test system: UACC-62 melanoma
LOX IMVI melanoma = test system: LOX IMVI melanoma
SK-MEL-28 melanoma = test system: SK-MEL-28 melanoma
SK-MEL-2 melanoma = test system: SK-MEL-2 melanoma
EKVX NSCLC = test system: EKVX NSCLC
SN12C renal = test system: SN12C renal
UO-31 renal = test system: UO-31 renal
TK-10 renal = test system: TK-10 renal
ACHN renal = test system: ACHN renal
CAKI-1 renal = test system: CAKI-1 renal
A498 renal = test system: A498 renal
CCRF-CEM leukemia = test system: CCRF-CEM leukemia
MOLT-4 leukemia = test system: MOLT-4 leukemia

Measured: growth

Fc1ccc(-c2nc(-c3ccc(-c4nc5ccc(F)cc5[nH]4)cc3)no2)cc1
inactive: HCT-15 colon 86.1% | HT29 colon 84.7% | SNB-75 CNS 57.6% | SNB-19 CNS 82.5% | U251 CNS 82.9% | PC-3 prostate 68.7% | SK-MEL-5 melanoma 74.4% | UACC-62 melanoma 75.5% | LOX IMVI melanoma 43.5% | SK-MEL-28 melanoma 80.5% | SK-MEL-2 melanoma 102% | EKVX NSCLC 85.1% | SN12C renal 84.3% | UO-31 renal 84.4% | TK-10 renal 119% | ACHN renal 71% | CAKI-1 renal 81.3% | A498 renal 79.6% | CCRF-CEM leukemia 74.9% | MOLT-4 leukemia 94.8%

CCCCCCCCCCCCCCCCCC(=O)OCCCCCCCCCCCCC
inactive: HCT-15 colon 108% | HT29 colon 103% | SNB-75 CNS 104% | SNB-19 CNS 113% | U251 CNS 108% | PC-3 prostate 102% | SK-MEL-5 melanoma 114% | UACC-62 melanoma 113% | LOX IMVI melanoma 103% | SK-MEL-28 melanoma 125% | SK-MEL-2 melanoma 112% | EKVX NSCLC 106% | SN12C renal 111% | UO-31 renal 95% | TK-10 renal 122% | ACHN renal 104% | CAKI-1 renal 103% | A498 renal 105% | CCRF-CEM leukemia 73% | MOLT-4 leukemia 113%

O=c1c2cc(Br)cc(Br)c2nc(-c2ccc(Cl)cc2)n1/N=C/c1cccc(F)c1
inactive: HCT-15 colon 75.2% | HT29 colon 62.1% | SNB-19 CNS 57.6% | U251 CNS 43.3% | PC-3 prostate 67% | SK-MEL-5 melanoma 70.9% | UACC-62 melanoma 74.6% | LOX IMVI melanoma 62.4% | SK-MEL-28 melanoma 85.1% | SK-MEL-2 melanoma 59.8% | EKVX NSCLC 59.2% | SN12C renal 53.5% | UO-31 renal 19.7% | TK-10 renal 22.3% | ACHN renal 10.8% | CAKI-1 renal 14.5% | A498 renal 101% | CCRF-CEM leukemia 48.8% | MOLT-4 leukemia 64.8%
active: SNB-75 CNS -0.938%

O=C(c1ccccc1)C(CCc1ccccn1)CCc1ccccn1
inactive: HCT-15 colon 96.6% | HT29 colon 96.7% | SNB-75 CNS 106% | SNB-19 CNS 94.1% | U251 CNS 101% | PC-3 prostate 86.8% | SK-MEL-5 melanoma 100% | UACC-62 melanoma 86.1% | LOX IMVI melanoma 95.8% | SK-MEL-28 melanoma 106% | SK-MEL-2 melanoma 96.1% | EKVX NSCLC 107% | SN12C renal 95.7% | UO-31 renal 75.1% | TK-10 renal 97.3% | ACHN renal 106% | CAKI-1 renal 106% | A498 renal 100% | CCRF-CEM leukemia 95.3% | MOLT-4 leukemia 99%

Nc1c(Br)cc2c(c1Br)Cc1cc(Cl)ccc1-2
inactive: HCT-15 colon 109% | HT29 colon 111% | SNB-75 CNS 72.4% | SNB-19 CNS 88.5% | U251 CNS 101% | PC-3 prostate 82.6% | SK-MEL-5 melanoma 90.5% | UACC-62 melanoma 96.2% | LOX IMVI melanoma 89.3% | SK-MEL-28 melanoma 98.6% | SK-MEL-2 melanoma 114% | EKVX NSCLC 69.1% | SN12C renal 89.8% | UO-31 renal 77.6% | TK-10 renal 130% | ACHN renal 81.3% | CAKI-1 renal 74.6% | A498 renal 121% | CCRF-CEM leukemia 94.2% | MOLT-4 leukemia 97.4%

COc1cc2ncnc(Nc3ccc(S(=O)(=O)Nc4nccs4)cc3)c2cc1OCCCN1CCOCC1
inactive: HCT-15 colon 104% | HT29 colon 106% | SNB-75 CNS 95.1% | SNB-19 CNS 104% | U251 CNS 100% | PC-3 prostate 99% | SK-MEL-5 melanoma 108% | UACC-62 melanoma 98.7% | LOX IMVI melanoma 97.2% | SK-MEL-28 melanoma 109% | SK-MEL-2 melanoma 99.2% | EKVX NSCLC 111% | SN12C renal 98% | UO-31 renal 83.6% | TK-10 renal 103% | ACHN renal 103% | CAKI-1 renal 91.7% | A498 renal 115% | CCRF-CEM leukemia 105% | MOLT-4 leukemia 105%

CCN(CC)CCNC(=O)C(F)(F)C(F)(F)C(F)(F)F
inactive: HCT-15 colon 100% | HT29 colon 115% | SNB-75 CNS 97.2% | SNB-19 CNS 116% | U251 CNS 104% | PC-3 prostate 96% | SK-MEL-5 melanoma 105% | UACC-62 melanoma 107% | LOX IMVI melanoma 104% | SK-MEL-28 melanoma 115% | SK-MEL-2 melanoma 106% | EKVX NSCLC 102% | SN12C renal 108% | UO-31 renal 89.9% | TK-10 renal 108% | ACHN renal 101% | CAKI-1 renal 94.6% | A498 renal 102% | CCRF-CEM leukemia 100% | MOLT-4 leukemia 109%

COc1cc(/C=C/c2cc(/C=C/c3ccc(O)c(OC)c3)n(C(=O)c3ccccc3Br)n2)ccc1O
active: HT29 colon 0.381% | SK-MEL-5 melanoma -1.91% | UACC-62 melanoma 3.48% | LOX IMVI melanoma 9.29% | SK-MEL-2 melanoma -0.325% | CAKI-1 renal -34.8% | CCRF-CEM leukemia 3.52% | MOLT-4 leukemia -6.53%
inactive: HCT-15 colon 16.2% | SNB-75 CNS 27.3% | SNB-19 CNS 36.2% | U251 CNS 35.1% | PC-3 prostate 12.9% | SK-MEL-28 melanoma 28.6% | EKVX NSCLC 30.6% | SN12C renal 14.2% | UO-31 renal 23.9% | TK-10 renal 65% | ACHN renal 25.1% | A498 renal 56.4%

C=CCOc1ccc2c(C)cc(=O)oc2c1
inactive: HCT-15 colon 101% | HT29 colon 94.9% | SNB-75 CNS 111% | SNB-19 CNS 122% | U251 CNS 89% | PC-3 prostate 93% | SK-MEL-5 melanoma 108% | UACC-62 melanoma 105% | LOX IMVI melanoma 105% | SK-MEL-28 melanoma 113% | SK-MEL-2 melanoma 129% | EKVX NSCLC 106% | SN12C renal 115% | UO-31 renal 115% | TK-10 renal 91.9% | ACHN renal 108% | CAKI-1 renal 97.9% | A498 renal 71% | CCRF-CEM leukemia 96.2% | MOLT-4 leukemia 107%

COc1cc(C2CC(c3ccc(Cl)cc3)=NN2C(C)=O)ccc1Oc1ccnc2cc(Cl)ccc12 (stereo not given)
inactive: HCT-15 colon 91.9% | HT29 colon 28.2% | SNB-75 CNS 33.2% | SNB-19 CNS 70.7% | U251 CNS 43.8% | PC-3 prostate 58.3% | SK-MEL-5 melanoma 67.8% | UACC-62 melanoma 60.5% | LOX IMVI melanoma 37.9% | SK-MEL-28 melanoma 55.1% | SK-MEL-2 melanoma 67.2% | EKVX NSCLC 51.9% | SN12C renal 70.9% | UO-31 renal 57.5% | TK-10 renal 37.4% | ACHN renal 18.8% | CAKI-1 renal 26.1% | A498 renal 69% | CCRF-CEM leukemia 87.1% | MOLT-4 leukemia 97.4%

COc1cc(C2CC(c3ccc(C)cc3)=NN2C=O)ccc1Oc1ccnc2cc(Cl)ccc12 (stereo not given)
inactive: HCT-15 colon 97.4% | HT29 colon 92.3% | SNB-19 CNS 29.5% | PC-3 prostate 85.3% | SK-MEL-5 melanoma 97.1% | UACC-62 melanoma 55.8% | LOX IMVI melanoma 76% | SK-MEL-28 melanoma 101% | EKVX NSCLC 79.2% | SN12C renal 75.7% | UO-31 renal 95.3% | TK-10 renal 54.5% | ACHN renal 48.3% | CAKI-1 renal 69.7% | A498 renal 53.3% | CCRF-CEM leukemia 82.8% | MOLT-4 leukemia 80.3%
active: SNB-75 CNS -36.1% | U251 CNS 7.3% | SK-MEL-2 melanoma 6.3%

N=c1nc(N2CCCCC2)cc(N)n1O
inactive: HCT-15 colon 97% | HT29 colon 107% | SNB-75 CNS 93.5% | SNB-19 CNS 99.8% | U251 CNS 101% | PC-3 prostate 103% | SK-MEL-5 melanoma 94.8% | UACC-62 melanoma 104% | LOX IMVI melanoma 110% | SK-MEL-28 melanoma 111% | SK-MEL-2 melanoma 118% | EKVX NSCLC 108% | SN12C renal 98.8% | UO-31 renal 104% | TK-10 renal 112% | ACHN renal 97.5% | CAKI-1 renal 101% | A498 renal 117% | CCRF-CEM leukemia 112% | MOLT-4 leukemia 93%

CN(C)N1C(=O)c2c(Cl)c(Cl)c(Cl)c(Cl)c2C1=O
inactive: HCT-15 colon 109% | HT29 colon 107% | SNB-75 CNS 92.7% | SNB-19 CNS 108% | U251 CNS 102% | PC-3 prostate 99.2% | SK-MEL-5 melanoma 101% | UACC-62 melanoma 104% | LOX IMVI melanoma 96.8% | SK-MEL-28 melanoma 112% | SK-MEL-2 melanoma 105% | EKVX NSCLC 124% | SN12C renal 103% | UO-31 renal 95.9% | TK-10 renal 98% | ACHN renal 133% | CAKI-1 renal 126% | A498 renal 106% | CCRF-CEM leukemia 89% | MOLT-4 leukemia 88.3%

C=C(COC(C)=O)[C@H]1CC/C(C)=C/CC/C(C)=C/CC[C@@]2(C)O[C@H]2C1
inactive: HCT-15 colon 96% | HT29 colon 108% | SNB-75 CNS 109% | SNB-19 CNS 106% | U251 CNS 98.3% | PC-3 prostate 129% | SK-MEL-5 melanoma 108% | UACC-62 melanoma 99.6% | LOX IMVI melanoma 94.6% | SK-MEL-28 melanoma 104% | SK-MEL-2 melanoma 101% | EKVX NSCLC 106% | SN12C renal 106% | UO-31 renal 99.9% | TK-10 renal 108% | ACHN renal 99.8% | CAKI-1 renal 126% | A498 renal 119% | CCRF-CEM leukemia 328% | MOLT-4 leukemia 110%

NC(N)=N/N=C/c1cccc(Cl)c1Cl
inactive: HCT-15 colon 82.7% | HT29 colon 24% | SNB-75 CNS 63.8% | SNB-19 CNS 85.8% | U251 CNS 73.3% | PC-3 prostate 89.2% | SK-MEL-5 melanoma 85.6% | UACC-62 melanoma 90.5% | LOX IMVI melanoma 76.4% | SK-MEL-28 melanoma 99.2% | SK-MEL-2 melanoma 106% | EKVX NSCLC 69.2% | SN12C renal 90.1% | UO-31 renal 66.3% | TK-10 renal 88% | ACHN renal 84.2% | CAKI-1 renal 59.1% | A498 renal 61.6% | CCRF-CEM leukemia 52.7% | MOLT-4 leukemia 47.6%

CCCCCN(CCCCC)C(=O)C(CCC(=O)O)NC(=O)c1ccc(Cl)c(Cl)c1 (stereo not given)
inactive: HCT-15 colon 112% | HT29 colon 109% | SNB-75 CNS 93.3% | SNB-19 CNS 112% | U251 CNS 101% | PC-3 prostate 93% | SK-MEL-5 melanoma 90.5% | UACC-62 melanoma 98.4% | LOX IMVI melanoma 99.9% | SK-MEL-28 melanoma 105% | SK-MEL-2 melanoma 105% | EKVX NSCLC 109% | SN12C renal 100% | UO-31 renal 80.4% | TK-10 renal 124% | ACHN renal 100% | CAKI-1 renal 91.3% | A498 renal 83.8% | CCRF-CEM leukemia 114% | MOLT-4 leukemia 102%
